Data: PubChem BioAssay AID624330 (Southern Research Specialized Biocontainment Screening …, 2012)
The whole screen tested about 340,000 compounds, of which about 2,100 (0.62%) were called active.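 How the source made its calls: active means first-screen hits whose inhibition reached a set limit at any dose in the follow-up dose series; inconclusive means inhibition above the set first-screen limit but never retested; inactive means the rest.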 A selection follows. Potency and affinity values are given separately.

These compounds were tested against Rac GTPase-activating protein 1 (Homo sapiens) (UniProt Q9H0H5) (assay: blockers of MgcRacGAP-driven Rac1 GTP hydrolysis – biochemical, ADP Hunter fluorescence, primary and confirmatory, confirmation (AID 624330;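 further: fluorescence reports GDP produced by GAP-driven GTP hydrolysis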)). Conditions: MgcRacGAP-stimulated Rac1 GTP hydrolysis, at 30 µM, stronger effect = higher value, GST-tagged Rac1 F28L mutant substrate.
Rac GTPase-activating protein 1 (Homo sapiens), sequence (Q9H0H5 whole entry, looked up): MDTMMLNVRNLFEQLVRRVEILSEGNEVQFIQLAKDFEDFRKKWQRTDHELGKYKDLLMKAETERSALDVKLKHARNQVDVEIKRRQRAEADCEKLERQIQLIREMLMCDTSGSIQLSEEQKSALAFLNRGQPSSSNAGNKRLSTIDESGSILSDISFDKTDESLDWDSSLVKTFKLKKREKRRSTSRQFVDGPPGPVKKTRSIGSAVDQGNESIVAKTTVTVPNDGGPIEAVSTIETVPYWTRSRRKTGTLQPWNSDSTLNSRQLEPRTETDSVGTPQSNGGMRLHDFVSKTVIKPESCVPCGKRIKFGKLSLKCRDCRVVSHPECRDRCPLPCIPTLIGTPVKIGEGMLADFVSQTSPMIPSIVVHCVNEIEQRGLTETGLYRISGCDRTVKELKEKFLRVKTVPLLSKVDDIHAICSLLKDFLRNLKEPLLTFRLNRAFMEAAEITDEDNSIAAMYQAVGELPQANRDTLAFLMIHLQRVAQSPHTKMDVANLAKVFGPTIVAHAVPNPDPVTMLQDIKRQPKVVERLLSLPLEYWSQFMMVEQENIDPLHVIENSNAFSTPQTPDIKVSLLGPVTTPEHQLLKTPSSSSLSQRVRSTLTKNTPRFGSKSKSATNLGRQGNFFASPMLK

inhibition, inactive:
Cc1nnc(NC(=O)CSc2ccccc2N)s1 6.42%
CCOc1cccc2cc(C(=O)N3CCOCC3)c(=O)oc12 5.1%
O=C(Cn1cccc1C(=O)c1ccccc1)NCc1cccnc1 14.8%
O=C(CSc1nc2ccccc2[nH]1)Nc1c(F)c(F)c(F)c(F)c1F 1.98%
COc1ccccc1S(=O)(=O)Cc1ccc(C(=O)NC2CCCCC2)o1 5.84%
COc1ccc(CN2CCC(C(=O)N3CCCC(C)C3)CC2)cc1OC (centres undefined) 12.3%
COc1cc(CN2CCCCCC2)cc(Br)c1O 15.4%
CCOc1cc(CN2CCC(N3CCC(C(=O)NC4CC4)CC3)CC2)ccc1O 17.9%
CCOC(=O)C1CCN(Cc2ccc(O)c(OC)c2)CC1 27.4%
COc1cc(CN2CCC(C(=O)NC3CCCC3)CC2)cc(OC)c1O 23.1%
COc1cc(CN2CCC(C(=O)N3CCCC(C)C3)CC2)cc(OC)c1O (centres undefined) 26.8%
COCc1cc(C(C)=O)ccc1OCC(=O)Nc1ccc(NC(C)=O)cc1 1.37%
CC(NC(=O)c1ccc(Br)o1)c1ccccc1 (centres undefined) 7.96%
CCC(=O)N(CCc1ccccc1)Cc1cc2cc3c(cc2[nH]c1=O)OCO3 8.92%
N#CC(=Cc1ccccn1)c1nc(-c2ccc(Cl)cc2)cs1 6.28%
Cc1ccc(C(=O)NCC(=O)NCC(=O)OCc2ccc(Cl)cc2)cc1 8.02%
O=C(CCCn1c(=O)[nH]c2ccccc2c1=O)NCCSCc1ccccc1 -5.64%
CCCn1c(N)c(Br)c(=O)[nH]c1=O 12.3%
Cn1c(=O)[nH]c2c(cnn2C)c1=O -2.19%
Cn1nnnc1SCCNC(=O)C1CCC(=O)N(Cc2ccccc2F)C1 (centres undefined) 11%
Cc1cc(Nc2cccc([N+](=O)[O-])c2)c2ccccc2n1 13.8%
Cc1cc(Nc2ccc([N+](=O)[O-])cc2)c2ccccc2n1 4.06%
O=C(c1cccc(S(=O)(=O)N2CCc3ccccc32)c1)N1CCN(CCO)CC1 1.12%
O=C(NNc1c2ccccc2nc2ccccc12)c1ccccc1Cl 8.54%
O=C(NNc1c2ccccc2nc2ccccc12)c1ccccc1O 9.79%
Cc1ccc(S(=O)(=O)NCC(=O)N(CC2CCCO2)C(C(=O)NC2CCCC2)C(C)C)cc1 (centres undefined) -2.26%
N#CCCN1CCN(CCC#N)C1=S -2.38%
N#CCCN1CCn2c1nc1ccccc12 7.51%
COc1ccc(Cc2nc3c4c(ncn3n2)Oc2c(ccc3ccccc23)C4c2ccc(OC)c(OC)c2)cc1 (centres undefined) 0.4%
COc1cccc(-c2nnc(NC(=O)CCS(=O)(=O)c3ccc(F)cc3)o2)c1 9.6%
OCC[C@H]1C[C@H](O)[C@@H](O)[C@]2(CCCc3ccccc3O2)O1 6.49%
CC(NC(=O)N(Cc1ccccc1)Cc1ccc2c(c1)OCO2)(C(F)(F)F)C(F)(F)F -1.55%
CC(C)(C)N(Cc1ccccc1)C(=O)COC(=O)/C=C/c1ccc2c(c1)OCO2 7.28%
CSc1cccc(NC(=O)COC(=O)C2CCN(S(=O)(=O)c3ccccc3)CC2)c1 3.95%
CC[C@H]1CN2CCc3cc(OC)c(OC)cc3[C@@H]2C[C@@H]1C[C@H]1NCCc2cc(OC)c(OC)cc21 -1.46%
CC[C@H]1CN2CCc3cc(OC)c(OC)cc3C2C[C@@H]1C[C@H]1NCCc2cc(OC)c(OC)cc21 (some centres undefined) 5.06%
Oc1[nH]c2ccc(Br)cc2c1N=NC(=S)Nc1ccc(F)cc1 2.02%
COc1ccc(NC(=S)N=Nc2c(O)[nH]c3ccccc23)cc1 19.4%
Oc1cccc(NC(=S)N=Nc2c(O)[nH]c3ccc(Br)cc23)c1 21.1%
Cc1ccc(NC(=S)N=Nc2c(O)[nH]c3ccccc23)cc1 9.95%
CC(=O)n1cc(/C=N/NC(=O)c2ccc([N+](=O)[O-])cc2)c2ccccc21 7.25%
CCOC(=O)c1ccc(NC(=S)N(CCCN2CCCC(C)C2)Cc2ccco2)cc1 (centres undefined) 3.37%
Cc1ccc(-c2cc3c(nn2)-c2ccccc2C3=O)cc1 11.8%
CC1CCC2(CC1)NC(=O)N(CC(=O)Nc1cccc(S(=O)(=O)N3CCCC3)c1)C2=O (centres undefined) 4.59%
CCOc1ccc(-n2nc(C(=O)NC3CCCCC3)c3ccccc3c2=O)cc1 -4.66%
Nc1nc(N)c2nc(-c3ccccc3)c(N)nc2n1 4.54%
Nc1[nH]c(=S)nc2nc(-c3ccccc3)c(-c3ccccc3)nc12 9.86%
COCC1CCCCC1OS(N)(=O)=O (centres undefined) 10.2%
Nc1ccc(Cc2ccc(N)c(O)c2)cc1O -7.75%
Nc1ccc(Cc2ccc(N)c(C(=O)O)c2)cc1C(=O)O 7.39%
N#Cc1cc(C(=O)Cc2ccccc2)c[nH]1 -3.54%
COc1cccc(C(=O)C2CCCN(C(=O)c3ccc(C#CC(C)(C)O)cc3)C2)c1 (centres undefined) 1.51%
COc1ccc(C(=O)N2c3ccccc3CC2C)cc1OC (centres undefined) 3.63%
COc1cccc(C(=O)N2CCN(C3CCC(c4ccccc4)CC3)CC2)c1 (centres undefined) 14.9%
O=C(c1ccc(F)cc1)N1CCC(N2CCCCCC2)CC1 11%
CC1CCCC(N2CCN(C(=O)c3ccc(F)cc3)CC2)C1 (centres undefined) 19.6%
O=C(c1ccc(F)cc1)N1CCN(C2CCC(c3ccccc3)CC2)CC1 (centres undefined) 12.1%
O=C(c1ccc([N+](=O)[O-])cc1)N1CCCC1 13.8%
O=C(c1ccccc1)N1CCN(C2CCCCC2)CC1 44.8%
O=C(c1ccccc1)N1CCN(C2CCCCCC2)CC1 25.4%
COc1cc(OC)cc(C(=O)N2CCN(C3CCCCC3)CC2)c1 19.9%
COc1ccc(-n2c(SC3CCOC3=O)nc3ccccc3c2=O)cc1OC (centres undefined) 7.23%
FC(F)(F)c1cccc(N2CCN(C3CC4CCC3C4)CC2)c1 (centres undefined) -3.5%
CC(C(=O)NCCN1CCOCC1)(c1ccccc1)c1ccccc1 9.67%
CCN(Cc1cc(OC)c(OC)c(OC)c1)C(=S)Nc1cccc(SC)c1 8.44%
COc1ccccc1CNS(=O)(=O)c1cc(C(=O)NCC2CCCO2)c(Cl)cc1Cl (centres undefined) 4.61%
O=C(c1nc[nH]c1C(=O)N1CCN(c2ccccc2)CC1)N1CCN(c2ccccc2)CC1 8.08%
CN(CC(=O)Nc1ccccc1C(F)(F)F)C(=O)COc1cccnc1[N+](=O)[O-] 2.02%
C/C(=N\NC(=O)c1ccc(Cl)cc1)c1ccccn1 -1.19%
Cc1sc2ncnc(N3CCC(C(=O)Nc4ccc(S(N)(=O)=O)cc4)CC3)c2c1C 6.51%
O=C(c1cccc(F)c1)N1CCC(N2CCCCCC2)CC1 27%
CC1CCCC(N2CCN(C(=O)c3cccc(F)c3)CC2)C1 (centres undefined) 13.7%
CC(C)Oc1ccc(CNC(=O)c2cc(S(=O)(=O)N3CCOCC3)cn2C)cc1 7.69%
Cc1ccc2c(CC(=O)OCc3csc(C)n3)coc2c1 3%
Cc1ccc2c(CC(=O)O)coc2c1 -1.54%
COc1ccc(CN2CCN(C(=O)c3cc(-c4cccnc4)nc4ccc(Cl)cc34)CC2)c(OC)c1OC 0.91%
CCCn1c(=O)c2c(C(F)(F)F)cc(-c3ccco3)nc2n(CCC)c1=O 6.17%
C/C(CC(=O)Nc1ccc(N(C)C)cc1)=N\NC(=O)c1cnccn1 25.8%
C/C(CC(=O)Nc1ccc(N(C)C)cc1)=N\NC(=O)c1ccc(C(C)(C)C)cc1 14.2%
COc1cc(NC(=O)C/C(C)=N/NC(=O)C(OC)c2ccccc2)c(OC)cc1Cl (centres undefined) 15.9%
C/C(CC(=O)Nc1ccc(N(C)C)cc1)=N\NC(=O)c1ccc(Cl)cc1 21.2%
C/C(CC(=O)Nc1ccc(N(C)C)cc1)=N\NC(=O)c1ccccn1 16.9%
C/C(CC(=O)Nc1ccc([N+](=O)[O-])cc1)=N\NC(=O)c1ccccc1[N+](=O)[O-] 7.35%
C/C(CC(=O)Nc1ccc([N+](=O)[O-])cc1)=N\NC(=O)c1ccccc1O 3.2%
COC(C(=O)N/N=C(\C)CC(=O)Nc1ccc(Cl)cc1C)c1ccccc1 (centres undefined) 0.47%
CC1(C)CC(=O)C2=C(C1)C(c1cn(-c3ccccc3)nc1-c1ccccc1)C(C#N)=C(N)O2 (centres undefined) 2.04%
Cc1cc(Br)cc(C)c1NC(=S)NC(=O)CC(C)C 7.74%
NC(N)=NS(=O)(=O)c1ccc(N/C=C/C(=O)c2ccc(Cl)c(Cl)c2)cc1 6.29%
COC(=O)[C@H](CCSC)NC(=O)Cn1cnc2c(OCc3ccccc3)ncnc21 5.04%
COc1ccc(OCC(=O)NNC(=O)c2ccc3c(=O)n4c(nc3c2)CCC4)cc1 8.67%
COc1ccc(S(=O)(=O)N2CCN(C(=O)c3ccco3)CC2)c(C)c1C 1.7%
O=C(O)c1cc(N2C(=O)C3C4C=CC(C4)C3C2=O)ccc1N1CCOCC1 (centres undefined) 4.85%
O=C(Nc1nccs1)C1CCCN1/C=C/C(=O)C(F)(F)F (centres undefined) -1.71%
C=CCNC(=O)c1n[nH]c2c1CC(C(C)(C)CC)CC2 (centres undefined) 8.27%
